Results: PubChem BioAssay
Activity calls are given as the source filed them. The rule behind the calls is not given here.

What follows are compounds tested against Pantothenate synthetase (Mycobacterium tuberculosis (strain ATCC 25618 / H37Rv)) (UniProt P9WIL5) (assay: Recombinant Mtb pantothenate synthetase (PanC) inhibitors, coupled enzyme, confirmatory (AID 375;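 note: 0% = full reaction with vehicle and 100% = no enzyme background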)). Conditions: coupled enzyme assay; at 10 µM, stronger effect = higher value.
Pantothenate synthetase (Mycobacterium tuberculosis (strain ATCC 25618 / H37Rv)), sequence (P9WIL5 whole entry, looked up): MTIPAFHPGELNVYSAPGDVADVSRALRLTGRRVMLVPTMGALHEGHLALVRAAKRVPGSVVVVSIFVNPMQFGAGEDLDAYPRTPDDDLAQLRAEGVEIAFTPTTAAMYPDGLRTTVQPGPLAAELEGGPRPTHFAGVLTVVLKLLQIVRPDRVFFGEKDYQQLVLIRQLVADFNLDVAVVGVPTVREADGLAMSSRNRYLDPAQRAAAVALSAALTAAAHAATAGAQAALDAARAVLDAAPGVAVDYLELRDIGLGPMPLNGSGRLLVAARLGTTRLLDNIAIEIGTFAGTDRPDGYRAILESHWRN
With COc1cc(CO)cc(-c2cc(CO)cc(OC)c2OC)c1OC the inhibition was 0% (inactive).
CCCNC(=O)c1ccccc1C(=O)NCCC was tested, and the inhibition was 0% (inactive).
For CCCCNc1cc(C(=O)O)cc(S(N)(=O)=O)c1Oc1ccccc1, the inhibition was 3% (inactive).
COC(=O)c1cc2ccsc2n1CC(=O)Nc1cc(C)cc(C)c1 was tested, and the inhibition was 0% (inactive).
With Cc1cccc(NC(=O)C2CCCN(C(=O)Nc3ccccc3)C2)c1C (centres undefined) the inhibition was 2% (inactive).
In the case of COc1ccc(CN(C(=O)c2cccs2)c2nccs2)cc1OC, the inhibition was 3% (inactive).
O=C1CC(C2CCCO2)C(=O)N1Cc1ccccc1 (centres undefined) was tested, and the inhibition was 0% (inactive).
In the case of Cc1ccc(C)c(N2CCN(C(=O)c3cc4ccccn4n3)CC2)c1, the inhibition was 0% (inactive).
In the case of CCc1nnc(NC(=O)CSc2nnc(-c3ccoc3C)n2CC(C)C)s1, the inhibition was 0% (inactive).
With O=C(NCCCCNC(=O)c1cccnc1)c1cccnc1 the inhibition was 0% (inactive).
For CC(OC1=CC(=O)CCC1)C(=O)c1ccccc1 (centres undefined), the inhibition was 2% (inactive).
With COCCn1c(C)c(C(=O)O)sc1=S the inhibition was 6% (inactive).
COC(=O)c1[nH]c2c(c1C)C(=O)CC(c1cccs1)C2 (centres undefined) was tested, and the inhibition was 3% (inactive).
CCOC(=O)c1c(NC(=O)c2cccs2)sc(C)c1C was tested, and the inhibition was 0% (inactive).
In the case of CCOc1cccc(OCCOCCN2CCCC2)c1, the inhibition was 8% (inactive).
With O=S(=O)(NCc1cccnc1)c1cccc2nsnc12 the inhibition was 12% (inactive).
CCN(CC)CCn1c2ccccc2c2nc(C)sc21 was tested, and the inhibition was 1% (inactive).
For O=C(Cn1c(=O)n(Cc2ccc3c(c2)OCO3)c(=O)c2ccccc21)N1CCCc2ccccc21, the inhibition was 0% (inactive).
With CCOc1cc(N2CCOCC2)c(OCC)cc1NC(=O)COC(=O)CCc1c[nH]c2ccccc12 the inhibition was 0% (inactive).
With N#CC1=C(SCC(=O)NC23CC4CC(CC(C4)C2)C3)NC(=O)C(C#N)C12CCCCC2 (centres undefined) the inhibition was 0% (inactive).
With CC1(C)Cc2noc(N)c2C(C)(C)N1OC(=O)c1ccco1 the inhibition was 0% (inactive).
O=[N+]([O-])c1cccc2cn[nH]c12 was tested, and the inhibition was 0% (inactive).
In the case of CC1CCCC(NC(=O)CN2CCN(Cc3ccc(Cl)cc3)C2=O)C1C (centres undefined), the inhibition was 7% (inactive).
For CCc1nccn1S(=O)(=O)c1ccc(C)c(C)c1, the inhibition was 0% (inactive).
CCOC(=O)CSc1nc2cc(C(=O)N3CCC(C(N)=O)CC3)ccc2c(=O)n1-c1ccccc1 was tested, and the inhibition was 0% (inactive).
CCCc1cc(=O)[nH]c(/N=C(\N)Nc2ccccc2)n1 was tested, and the inhibition was 6% (inactive).
N#Cc1nc(-c2cccs2)oc1NCCc1ccccc1 was tested, and the inhibition was 0% (inactive).
For CCc1nn2c(=O)cc(CSc3nc4sc5c(c4c(=O)n3C)CCCC5)nc2s1, the inhibition was 0% (inactive).
In the case of COC(=O)C(C)C1Sc2ccccc2NC1=O (centres undefined), the inhibition was 11% (inactive).
In the case of COc1ccccc1NC(=O)N1CCCC1C(=O)NC1CCCCC1 (centres undefined), the inhibition was 0% (inactive).
With CCN(C(=O)c1cc(Cl)ccc1OC)C1CCCCC1 the inhibition was 0% (inactive).
In the case of COc1ccc(NC(=O)CN2CCCCC2)cc1, the inhibition was 0% (inactive).
COc1ccc(S(=O)(=O)CCC(=O)O)cc1 was tested, and the inhibition was 6% (inactive).
With Cc1nc2cc(NC(=O)N3CC4(C)CC3CC(C)(C)C4)ccc2n1C (centres undefined) the inhibition was 8% (inactive).
With C=CCn1c(CC#N)nnc1N1CCOCC1 the inhibition was 0% (inactive).
In the case of c1ccc2c(c1)nc(NCCN1CCOCC1)c1nncn12, the inhibition was 2% (inactive).
With CC(Oc1ccc(Br)cc1)C(=O)N1CCc2ccccc21 (centres undefined) the inhibition was 0% (inactive).
COc1ccc(S(=O)(=O)NCCCN2CCOCC2)c2ccccc12 was tested, and the inhibition was 0% (inactive).
In the case of CCN(CC(=O)O)S(=O)(=O)c1cc(Cl)ccc1Cl, the inhibition was 0% (inactive).
